Test results reported in PubChem BioAssay AID1508600 (Functional Genomics Laboratory (NCATS/FGL), 2020).
Hit rate of the full screen: of about 53,000 sequences, about 3,700 (7%) were called active.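 The calls were made as follows: active = gene knockdowns whose robust z-score for IL-1 alpha signal is at least 2 or at most -2, so actives lie on both sides; inactive = the rest.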 Only a selection was taken, and actives are over-represented in it overall.

Assay: Components of the Cytosolic LPS Sensing Pathway: Gene Identification via Genome-wide siRNA Screen;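 also: robust z of the log signal after scaling to non-targeting control siRNA wells of the plate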
Conditions: RAW264.7 macrophages, IL-1a HTRF, actives lie on both sides, screened at 100 nM (by protocol), cells primed 5 h with Pam3CSK4 first
How it was run: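 Read-out: IL-1a HTRF on supernatant, divided by plate negative-control median ×100, log-transformed and converted to robust z-score. Cells were RAW264.7 given 100 nM siRNA, Pam3CSK4-primed 5 hours, then LipidA-transfected 24 hour.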

z-score, inactive:
GGAAAGAGGGUUUAUUUUGTT against 4930556L07Rik 0.919
CGGUUAAAAGCCCUCAGCATT against Olfr592 -1.41
GGCAAUGGUUCAGCAGUGGTT against Eef1e1 -0.564
GCCCAGGUCUAAUGUCUAATT against Tac4 0.234
CCUCUUCGGGAAAAUUCUATT against Dao -0.083
CCCGUAUGGAUGUGGUAACTT against Tmem239 -1.39
GAAAUUUCCUAGAUGACUCTT against Vmn1r199 -0.447
GGGAGACUUCGAAUAUUUATT against Uroc1 -0.183
GGAUAUCAAGGGAUCAGACTT against Chchd4 0.00163
GGAAAUGAUCUCUUUUGGATT against Bbs2 -0.734
GGAAGUCACCAUCAACCAGTT against Krt4 0.168
GGGAUGUGAUAGUUCAUAATT against Stil -0.304
GGUGUGAGUGUCGGAAUCUTT against Islr2 0.138
GGCCAUUUACUUGAAGAACTT against Lpin3 -0.0508
GGGUUAUCCGUAUGUUUUCTT against Olfr557 0.964
GCAACAUCGUAUGUUAAUGTT against Slc9a4 0.0571
GGAUCAACGGAUUUUAGAATT against Gcfc2 1.21
CGGGAAGAAGUUCAUAAAUTT against Topbp1 0.36
CCAACUCGGCUGUUUUUUATT against F11r 0.149
GCUGAUGACCACUGAGUUUTT against Tsr2 1.34
GCCUGGUUUCUCCCUCAAATT against Pkmyt1 -0.567
GCCAAUAUUUGUUUUUGAGTT against Ranbp3l 0.0685
GGAGGUCCAGAAGAAUUAUTT against Pam16 0.957
GCCUCUCCUGUGAAUGACATT against Erlec1 -0.699
GGCAUGGAAGGCUAAACAGTT against Slc25a17 -1.98
GGUGGUUACCAUAGCUGGUTT against Arid2 1.67
GCUCAAACACUUACACACUTT against Alcam -0.616
GGAAGAAAACAGCGAUUUGTT against Ppp1r15a -0.447
CCUAAGCCCUCUAAGGCAATT against Pik3r2 -0.753
GGAGGAUGCAAUUUUUAACTT against Sult1e1 0.771
GGAGGAAAAGGCAAUCGUUTT against Mtg2 0.359
GGCCUUUACACGUGAGUCUTT against Zfp420 -0.864
GGAAGAGGAGAAGAAAAAGTT against Syf2 -1.25
GGCAAGCUGAAGAUGAACATT against Ntn1 -1.14
GGAGUUGCCAUGCUCAACATT against Olfr808 0.193
GGCUUCUUAUUGAUGUUGGTT against Asb13 -0.166
GGAGAUCCGGAAUUUUUAATT against Per2 -0.0639
GUACACUCAGGCUGAGGGUTT against Acyp1 0.0397
GGAAGAAAAAGAUGAGAAATT against Hrc 0.394
GCACAAGACUAACAAUACGTT against Sptbn2 -1.26
GGAUUUUGUUUCAGGUGGATT against Itgb8 1.78
GGGAAAGUUUUGUUCUGUATT against Ezr 0.31
GGACAAUGGUUCCUUGGAUTT against Cdc25c 0.981
GCUGCACAAGUGCAUUUUUTT against Srp14 -1.34
GGUGCCAUUCAUCUUUCAATT against Tmprss3 1.85
GGGAUUUGUUGUCUAAGAUTT against Mapk10 -0.54
GCCAACGCACAUAAUAAAGTT against Ndufa13 0.245
CCCUAGUGAUAAGGAAUGCTT against Cxcl9 0.228
GGUAUGACUUGCUCUUUAUTT against Rnpep -0.881
GCUGAUGGACUCAAGAAAGTT against Zbed5 -0.805
CGACUUGAUUUCAAAACAUTT against Fbxl13 -0.981
GCUGUGGAGAAGUGCUACUTT against Lce1b -0.907
GGACAGAGAUCAAUAUUAATT against Rxfp3 -0.0718
CGUUUCAACAAGCUCGUGUTT against Rbmxl2 1.02
CCUCAAUUUCGAAGACCCUTT against Asb6 1.84

z-score, active:
UAAAUGAGCUCGUAAUCUUTT against Olfr874 3.23
GCAGGCUAUGUUCUGGAAUTT against Zfp212 2.34
GGACAGAAUUGAAAUGCCUTT against Ropn1l -2.08
CCCUCUCUACGAUGACUCUTT against Parm1 -2
GCUUCAACAGUAAUAAUCGTT against Adamtsl1 2.75
GCAGGGAUCUGGAUUUAAUTT against Arf5 3.37
CCACAGUACGCUGAAAUCCTT against Morf4l1 -2.27
GGCAAGAAAAAUCAGAUUGTT against Cyld 3
GGUAUGCUAACAGAACACGTT against Nr1h4 3.15
GCUAAGCGGAAUGCACUCGTT against Cxcl5 -2.23
GGACAUUCUCUACCGAAUATT against Acsm1 2.04
CCUUUGAACCUCUAACUUUTT against Xpnpep1 3.62
GCAGUAACUCCGGUAGUAGTT against Daxx 5.84
GGUGUCCACAUUAAAUUACTT against Foxb1 2.21
